Experimental findings from PMC10163288 are described below.

These entries were drawn from the full list. No count for the full screen is at hand. Values without a mark were called inactive.

To fix the notation:
B1: il2ra_site2_2erj_sap_24_mot_HHH_b1_07975_000000000_0001_41_57_H_._HHH_b1_08466_af2_0001_0000800020_0000001_0_0001_af2pred_0001_af2pred (protein)
chain: SSSSSEEEEELKEFIEELVREFGLSEEVQKELEEIARFALEQGIDEEDIKKWLKLFAEETSSSSS
B2: il2ra_site2_3nfp_normal_mot_HHH_b1_01086_af2_000000264_0001_39_53_H_._a6da1dbab15e72488587f943ddaf1f3f_0001_1_af2_0001_0000500054_0000001_0 (protein)
chain: DREELLERIVREKDPRVEELLEEIKEAKERNDEELLEKLAKRLALIAFELGDPEVFALAADLQSI
B3: il2ra_site2_3nfp_normal_mot_HHH_b1_08498_000000146_0001_21_37_H_._HHH_b1_08008_0001_0000100001_0000001_0 (protein)
chain: SSSSDEEHLEAATRLIRAAAWALNDPELERRAEELLEEIKEHGDPELKQELAELTHEAFELSSSS
B4: il2ra_site2_2erj_normal_mot_HHH_b1_05749_af2_000000086_0001_23_39_H_._HHH_b2_01918_0001_0000200007_0000001_0 (protein)
chain: SSSSDELEEEVEELLEEVRRAYEEGDLEEAYRLAVRVFALAAENNDPELQRAVTRLLEELSSSSS
B5: il2ra_site1_3nfp_sap_17_mot_0eddeacbb14b769e73e254714f31e2f9_0001_af2_000000052_0001_37_51_H_._7093d3a5e4329be201a559e39cb9bd18_0001_0001_0000800048_0000001_0_0 … (protein)
chain: SSSDEAKELAEEAIEELERLIKEGDVRAVAETIRRIAKELLELNDPEALELLQREVRKLLRSSSS
B6: il2ra_site1_2b5i_sap_17_mot_2cbe48e66a1f39b3fed734b245ab0a04_0001_000000015_0001_17_31_H_._HHH_b1_01921_0001_0000600034_0000001_0_0001_af2pred_dldesign_0_af2pre … (protein)
chain: SSSSSDVKEVLELFEEANKLFQAGKPEEAKEVLEKALEKAKALGAEAHIRIIESALEQLESSSSS
B7: il2ra_site1_3nfp_sap_12_mot_HHH_b1_07180_af2_000000260_0001_1_19_H_._HHH_b2_06317_af2_0001_0000500010_0000001_0_0001_af2pred_0001_af2pred_1 (protein)
chain: SDEELIKKLVRIAVEQNSPRLLRKILRDFERYTGDPEEAERILEELIEEVLGDPEEARRLVEEAK
B8: il2ra_site1_1z92_normal_mot_c9a8daa1dfea21d1414aecde54be4f54_0001_1_af2_000000024_0001_32_46_H_._0e4f66a3c4b070984708d3e1d5382b02_0001_1_af2_0001_0000100008_000 … (protein)
chain: NVAERLFEQAEELGVPPRAVVLALVSAVHAEDPRLREEAEELLERVRRGELPPEEAVRLLAELLE
B9: il2ra_site1_3nfp_sap_9_mot_HHH_b1_03716_af2_000000235_0001_20_37_H_._HHH_b1_05438_0001_0000400011_0000001_0_0001_af2pred_0001_af2pred_1 (protein)
chain: SSSSTELKELLKIVQRLFEEFNLSEEQAQELLQLAEELAKEGVSLEEIEELLRELAERLSSSSSS
B10: il2ra_site2_3nfp_sap_18_mot_11405e7faed88c9d08fdae67291e590b_0001_1_000000110_0001_14_30_H_._HHH_b2_00163_af2_0001_0000300012_0000001_0_0001 (protein)
chain: SSSSDKHERYLRAALELIERAIREGDHEIARRMLETVKSAAEDNNDEEIEELVEELEELLRSSSS
B11: il2ra_site2_2erj_normal_mot_HHH_b1_03609_af2_000000077_0001_42_55_H_._HHH_b2_01692_0001_0000500006_0000001_0 (protein)
chain: SSSSSEVEEEVREILEEAKHIEDPEEREKVLSKAAELAFENNDFEAWSLVSEVFRELAESSSSSS
B12: il2ra_site2_2erj_normal_mot_6bd1339e93f6fdda22195c76da45ec5d_0001_000000136_0001_37_51_H_._HHH_b2_06260_0001_0000100003_0000001_0_af2pred_0001_af2pred (protein)
chain: SSSSSEDEERVEELLEQAEEAAKRDPEKALHLLFEAMEIALKSDNEELLKLVLEVSHRIAESSSS
B13: il2ra_site2_2erj_normal_mot_HHH_b1_05749_af2_000000010_0001_23_39_H_._HHH_b1_07967_0001_0001100051_0000001_1 (protein)
chain: SSSSDWLEELYRLAVELLRLSSRRDEEEFERVYREIERLVEEFNNESAREILEHIRRLFEGSSSS
B14: il2ra_site1_2b5i_normal_mot_2cbe48e66a1f39b3fed734b245ab0a04_0001_000000015_0001_17_31_H_._HHH_b2_00019_0001_0000500012_0000001_0_af2pred_dldesign_0_af2pred (protein)
chain: SSSSSSDAEAEVERLLEEARKVNPEEAEKLLFKALVVAWAAKDPALVARVEAEAKRLLSSSSSSS
B15: il2ra_site2_3nfp_sap_25_mot_HHH_b2_07498_000000293_0001_1_14_H_._HHH_b1_01574_0001_0000100004_0000001_0_0001_af2pred_0001_1_af2pred_swapped (protein)
chain: SSSSSDEELLEEAKRLLEEGNLEEAFRVLAEAASEAIELGDEELAHEIAALAIEVAEKLGSSSSS
B16: il2ra_site1_1z92_sap_9_mot_HHH_b1_04604_af2_000000029_0001_42_56_H_._3020bb65e3c0c4c1750efda2a61ed53f_0001_1_af2_0001_0000300015_0000001_0_0001 (protein)
chain: SEEYLEEQLRRKLELGNIEDAARALFKFIAAAAGDPEQAEEFLEELLKRAGVPPEVIEKILEEAK
B17: il2ra_site1_2b5i_normal_mot_HHH_b2_00231_000000175_0001_20_36_H_._HHH_b2_07547_0001_0000100002_0000001_0_af2pred_0001_af2pred (protein)
chain: SSSSDVWELYLRASRLFLRGNPEEAERLLEEAIELAERLGDPEIAKQLEEMLRHVRRSLSSSSSS
B18: il2ra_site2_3nfp_sap_20_mot_ce0e691d864d74cc0dee145e42b7b696_0001_1_af2_000000051_0001_34_49_H_._HHH_b1_03816_af2_0001_0000500031_0000001_0_0001 (protein)
chain: SSSSSDEEKLEEARELYEEGNPEEARKILLHLVSEAEEKGDRELLFRIMALANEVAAALISSSSS

The target of this assay is il2ra, P01589. Nature of the assay: yeast display titration.
il2ra, P01589, sequence (P01589 whole entry): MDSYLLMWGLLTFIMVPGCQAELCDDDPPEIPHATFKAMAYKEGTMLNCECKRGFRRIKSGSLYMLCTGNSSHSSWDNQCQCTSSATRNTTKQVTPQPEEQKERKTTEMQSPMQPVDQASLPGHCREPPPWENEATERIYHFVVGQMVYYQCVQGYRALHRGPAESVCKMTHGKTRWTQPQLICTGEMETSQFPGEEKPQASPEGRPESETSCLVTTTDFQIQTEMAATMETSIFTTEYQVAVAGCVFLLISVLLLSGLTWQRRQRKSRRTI
For B1, the “apparent Kd” value was “no binding seen”.

As for B2, the “apparent Kd” value was “no binding seen”.

For B3, the “apparent Kd” value was “no binding seen”.

For B4, the “apparent Kd” value was “no binding seen”.

As for B5, the “apparent Kd” value is “no binding seen”.

In the case of B6, the “apparent Kd” value is “no binding seen”.

As for B7, the “apparent Kd” value is “no binding seen”.

On to B8, for which the “apparent Kd” value was “no binding seen”.

Take B9: the “apparent Kd” value is “no binding seen”.

In the case of B10, the “apparent Kd” value is “no binding seen”.

For the molecule B11, the “apparent Kd” value was “no binding seen”.

As for B12, the “apparent Kd” value was “no binding seen”.

In the case of B13, the “apparent Kd” value was “no binding seen”.

In the case of B14, the “apparent Kd” value was “no binding seen”.

Turning to B15, the “apparent Kd” value was “no binding seen”.

As to B16, the “apparent Kd” value is “no binding seen”.

Take B17: the “apparent Kd” value was “no binding seen”.

For the molecule B18, the “apparent Kd” value is “no binding seen”.
